Assay results published in PubChem BioAssay (NCATS).
Records with an inconclusive call do not appear. Active and inactive are the calls of the source. Calls come from the whole dose curve; as a rule, active = well fitted curve in the direction sought with a large enough effect; inconclusive = small, poorly fitted or top-dose-only effect, or another doubt; inactive = no such curve, though single readings can be large; an effect the other way counts as inactive or inconclusive.

Tests used:
[1] = P-glycoprotein substrates identified in KB-8-5-11 adenocarcinoma cell line, qHTS therapeutic library screen (AID 1346987); note: nearly all actives have a fitted effect of over 65% in size; note: potency is the fitted concentration of half-maximal effect
Summary of the method: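 Human cervical adenocarcinoma KB-8-5-11 cells, selected in colchicine to over-express P-gp and assayed without it, were exposed for 72 h to titrated compounds. An ATP-based luminescent viability signal gave AC50.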

[2] = tested on: Zika virus NS2B-NS3 protease (linked construct); assay: Primary screen NINDS Rhodamine qHTS for Zika virus inhibitors (AID 1347160); note: nearly all actives have a fitted effect of over 55% in size
Summary of the method: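 Single-chain NS2B-NS3 protease, 25 nM, pH 8.0; compounds preincubated 15 min. Activity: Rhodamine110 release from 1.5 microM substrate over 15 min, room temperature, data fitted to 4-parameter Hill.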

[3] = target: Calcium and integrin-binding protein 1 (Homo sapiens) (UniProt Q99828); assay: Primary qHTS for Identification of Calcium Integrin Binding Protein 1 (CIB1) Competitor (AID 1508620);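 note: GST tagged CIB1 binding a fluorescein labelled alphaIIb integrin peptide tracer; top concentration of the series differs between compounds; % is set by controls: 0 for no effect and ±100 for the full control effect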
Calcium and integrin-binding protein 1 (Homo sapiens), sequence (Q99828 whole entry, looked up): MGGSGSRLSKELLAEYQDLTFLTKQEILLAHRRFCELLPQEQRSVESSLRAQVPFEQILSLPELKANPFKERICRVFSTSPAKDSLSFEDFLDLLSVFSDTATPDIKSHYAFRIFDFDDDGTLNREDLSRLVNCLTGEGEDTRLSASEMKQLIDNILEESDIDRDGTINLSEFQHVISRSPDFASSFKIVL
Summary of the method: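 CIB1-GST (1 uM final) and compound incubated 15 min at room temperature before adding FITC-alphaIIb peptide tracer (100 nM final). Competition for binding read by fluorescence polarization (ex 480, em 540) after another 15 min at room temperature.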

[4] = Primary qHTS for inhibitors of nuclear receptor binding SET domain protein 2 (NSD2) in an isogenic RCH-ACV NSD2 p.E1099K mutant (9B) (AID 1645876); note: % is set by controls: 0 for no effect and ±100 for the full control effect; nearly all actives have a fitted effect of over 70% in size
[5] = target: Phospholipid hydroperoxide glutathione peroxidase GPX4 (Homo sapiens) (UniProt P36969); assay: Primary qHTS Assay for Inhibitors of Recombinant Selenoprotein Glutathione Peroxidase 4 (GPX4) (AID 1845192); note: % is set by controls: 0 for no effect and ±100 for the full control effect; nearly all actives have a fitted effect of over 65% in size
Phospholipid hydroperoxide glutathione peroxidase GPX4 (Homo sapiens), sequence (P36969 whole entry, looked up): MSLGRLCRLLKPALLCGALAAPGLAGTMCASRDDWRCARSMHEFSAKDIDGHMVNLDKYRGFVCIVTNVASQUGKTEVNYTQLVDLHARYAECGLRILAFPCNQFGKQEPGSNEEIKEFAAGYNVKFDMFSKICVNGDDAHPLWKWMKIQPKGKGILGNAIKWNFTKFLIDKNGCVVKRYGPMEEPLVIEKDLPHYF
Summary of the method: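 NADPH consumption followed by fluorescence at 340/450 nm, t=0 and after 15 min at room temperature. Reaction started with cumene hydroperoxide (0.5 mM final) after 30 min compound–GPX4 preincubation; final 200 nM GPX4, 100 nM GR, 1 mM GSH, 0.5 mM NADPH.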

[6] = target: Luciferin 4-monooxygenase (Photinus pyralis) (UniProt P08659); assay: Primary firefly luciferase (FLuc) qHTS assay for identification of artifact compounds. (AID 1845220); conditions: outcome: dose series up to 54.1 µM unless noted; note: nearly all actives have a fitted effect of over 60% in size
Summary of the method: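 Compounds sat 15 min at room temperature with 10 uM luciferin and 10 uM ATP (pH 7.6 Tris acetate). Firefly luciferase (10 nM final) was then added, and luminescence was read 5 min later. Data normalized to no-enzyme and DMSO controls were Hill-fitted.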

[7] = tested on: Nanoluciferase (engineered Oplophorus gracilirostris luciferase); assay: Primary Nanoluciferase (NLuc) qHTS assay for identification of artifact compounds. (AID 1845222);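 note: 0% = DMSO and -100% = no enzyme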
Summary of the method: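 Luminescence from secreted NLuc (filtered, 1:55-diluted S16 cell medium) read 5 min after Nano-Glo substrate; compounds preincubated 15 min, RT. Hill fits of inhibition normalized to DMSO and no-enzyme.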

[8] = Primary redox qHTS assay for identification of artifact compounds. (AID 1845223);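 note: 0% = DMSO and 100% = reference compound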
Summary of the method: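 Redox-cycling detection via DTT (250 uM final) oxidation coupled to Amplex Red (25 uM)/HRP (250 mU/mL) in HBSS. 15 min preincubation plus 30 min after DTT, room temperature. Ex/Em 525/598 nm; 4-parameter Hill fit against DMSO and 10 uM DA3003.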

[9] = tested on: CRL-7250; assay: Cytotoxic Profiling of Annotated Libraries Using Quantitative High-Throughput Screening (AID 1296008); conditions: Five cell lines viability, CellTiter-Glo ATP luminescence, 48-72 h; max response: active compounds read low; note: nearly all actives have a fitted effect of over 60% in size; note: potency is the fitted concentration of half-maximal effect; for max response: % is set by controls: 0 for no effect and ±100 for the full control effect
Summary of the method: (§1)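 Cytotoxicity was measured as CellTiter-Glo ATP luminescence, read after 10 min at room temperature. Compound treatment of the cells lasted 48 or 72 hr at 37 degrees Celsius in a qHTS format.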

[10] = tested on: HEK293; assay: as above; conditions: Five cell lines viability, CellTiter-Glo ATP luminescence, 48-72 h; max response: active compounds read low
Summary of the method: as §1

[11] = tested on: NIH3T3; assay: as above; conditions: Five cell lines viability, CellTiter-Glo ATP luminescence, 48-72 h; max response: active compounds read low
Summary of the method: as §1

[12] = tested on: C33A; assay: Primary qHTS to identify gynecologic anti-cancer compounds using libraries of approved drugs and bioactive compounds (AID 1345084); conditions: Gynecologic cancer cell panel viability, ATPlite luminescence, 48 h; series mostly up to 57.5 µM; note: % is set by controls: 0 for no effect and ±100 for the full control effect; nearly all actives have a fitted effect of over 55% in size
Summary of the method: (§2)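 Measured: luminescence after ATPlite addition (15 min, RT). Exposure: 48 h, 37 C, 5% CO2.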

[13] = tested on: CASKI; assay: as above; conditions: Gynecologic cancer cell panel viability, ATPlite luminescence, 48 h; series mostly up to 57.5 µM
Summary of the method: as §2

[14] = tested on: Es-2; assay: as above; conditions: Gynecologic cancer cell panel viability, ATPlite luminescence, 48 h; series mostly up to 57.5 µM
Summary of the method: as §2

[15] = tested on: Hek293T; assay: as above; conditions: Gynecologic cancer cell panel viability, ATPlite luminescence, 48 h, control line for the selectivity index; series mostly up to 57.5 µM
Summary of the method: as §2

[16] = tested on: OV90; assay: as above; conditions: Gynecologic cancer cell panel viability, ATPlite luminescence, 48 h; series mostly up to 57.5 µM
Summary of the method: as §2

[17] = tested on: PA-1; assay: as above; conditions: Gynecologic cancer cell panel viability, ATPlite luminescence, 48 h; series mostly up to 57.5 µM
Summary of the method: as §2

[18] = tested on: Tov-21-G; assay: as above; conditions: Gynecologic cancer cell panel viability, ATPlite luminescence, 48 h; series mostly up to 57.5 µM
Summary of the method: as §2

[19] = tested on: Tov112D; assay: as above; conditions: Gynecologic cancer cell panel viability, ATPlite luminescence, 48 h; series mostly up to 57.5 µM
Summary of the method: as §2

[20] = tested on: HaCat; assay: Cytotoxic Profiling of Annotated Libraries Using Quantitative High-Throughput Screening (AID 1296008); conditions: Five cell lines viability, CellTiter-Glo ATP luminescence, 48-72 h; max response: active compounds read low; note: nearly all actives have a fitted effect of over 60% in size; note: potency is the fitted concentration of half-maximal effect; for max response: % is set by controls: 0 for no effect and ±100 for the full control effect
Summary of the method: as §1

COC(=O)C12C(=O)C(C)(O)C(=O)C1(C)C(C)=CC1C34CCC(OC3=O)C(C)(C)C4CCC12C (stereo unspecified)
inactive: Potency [1] | Potency [2] | Potency [3] | Potency [4] | Potency [5] | outcome [6] | Potency [7] | Potency [8] | max response [9] -8.47% | max response [10] -13.4% | max response [11] -10.7% | Potency [12] | Potency [13] | Potency [14] | Potency [15] | Potency [16] | Potency [17] | Potency [18] | Potency [19]

CN1CCCCC1Cn1cc(C(=O)c2cc([N+](=O)[O-])ccc2I)c2ccccc21 (stereo unspecified)
inactive: Potency [1] | Potency [2] | Potency [3] | Potency [4] | outcome [6] | Potency [7] | Potency [8] | max response [9] 2.06% | outcome [20] | outcome [11] | Potency [12] | Potency [13] | Potency [14] | Potency [15] | Potency [16] | Potency [17] | Potency [18] | Potency [19]

CN(C(=O)C(c1ccccc1)c1ccccc1)[C@H](CN1CC[C@H](O)C1)c1ccccc1
inactive: Potency [2] | Potency [3] | Potency [5] | outcome [6] | Potency [7] | Potency [8] | outcome [9] | outcome [20] | max response [11] 3.64% | Potency [12] | Potency [13] | Potency [14] | Potency [15] | Potency [16] | Potency [17] | Potency [18] | Potency [19]

C[C@]12CC[C@H](O)C[C@@]1(O)CC[C@@H]1[C@@H]2CC[C@]2(C)[C@@H](c3ccc(=O)oc3)CC[C@]12O
inactive: Potency [2] | Potency [7] | Potency [8] | max response [11] -7.45% | Potency [12] | Potency [13] | Potency [14] | Potency [15] | Potency [16] | Potency [17] | Potency [18] | Potency [19]
active: Potency [1] 0.0184 µM | Potency [9] 0.0052 µM | Potency [10] 0.0517 µM

COc1ccc2c(c1)c(CCN(C)C)cn2S(=O)(=O)c1ccccc1
inactive: Potency [1] | Potency [3] | Potency [5] | outcome [6] | Potency [7] | Potency [8] | max response [9] 1.29% | outcome [20] | outcome [11] | Potency [12] | Potency [13] | Potency [14] | Potency [15] | Potency [16] | Potency [17] | Potency [18] | Potency [19]

CN1C(=O)[C@@H](Cc2c[nH]c3ccccc23)N=C(c2ccccc2F)c2ccccc21
inactive: Potency [2] | Potency [3] | Potency [5] | outcome [6] | Potency [7] | Potency [8] | outcome [9] | max response [20] -23.4% | max response [11] -3.73% | Potency [12] | Potency [13] | Potency [14] | Potency [15] | Potency [16] | Potency [17] | Potency [18] | Potency [19]

CN(Cc1cccc(-c2ccncc2)c1)C(=O)Oc1ccc(-c2ccc(C(N)=O)cc2)cc1
inactive: Potency [1] | Potency [2] | Potency [3] | Potency [5] | outcome [6] | Potency [7] | Potency [8] | outcome [9] | outcome [20] | max response [11] 2.66% | Potency [12] | Potency [13] | Potency [14] | Potency [15] | Potency [16] | Potency [17] | Potency [18] | Potency [19]

C=C(C)[C@@H]1[C@H]2OC(=O)[C@H]1[C@]1(O)C[C@H]3O[C@]34C(=O)O[C@H]2[C@]14C
inactive: Potency [1] | Potency [2] | Potency [4] | Potency [5] | outcome [6] | Potency [7] | Potency [8] | outcome [9] | outcome [10] | outcome [11] | Potency [12] | Potency [13] | Potency [14] | Potency [15] | Potency [16] | Potency [17] | Potency [18] | Potency [19]

CC(C)[C@H](NC(=O)c1nn(Cc2ccc(F)cc2)c2ccccc12)C(N)=O
inactive: Potency [1] | Potency [2] | Potency [4] | Potency [5] | outcome [6] | Potency [7] | max response [9] -7.52% | max response [10] -11.8% | max response [11] -27.5% | Potency [12] | Potency [13] | Potency [14] | Potency [15] | Potency [16] | Potency [17] | Potency [18] | Potency [19]
